Test results as given in PubChem BioAssay (NCI).
About 79,000 compounds went through this panel and 15% of them were active in at least one assay; those are over-represented in the sample as a whole. Cut-off read from the data, not from the text of the source: active = growth inhibition above about 70%; inactive = the rest.

Columns and labels:
[1] = NCI Yeast Anticancer Drug Screen. Data for the rad50 strain (AID 155);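 note: 0% = growth of vehicle-only cultures of the same strain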; details: S. cerevisiae rad50 strain growth inhibition; at 50.0 µM; active compounds read high
Outline: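 Relative growth inhibition (compound vs vehicle) was measured in yeast with a defined repair-gene alteration.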

[2] = NCI Yeast Anticancer Drug Screen. Data for the mec2-1 strain (AID 157); details: S. cerevisiae mec2-1 strain, at 50.0 µM, active compounds read high
Outline: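 Each compound was tested on mec2-1 yeast, a strain altered in DNA damage repair or cell cycle control. Growth inhibition is reported relative to vehicle.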

[3] = NCI Yeast Anticancer Drug Screen. Data for the sgs1 mgt1 strain (AID 161);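 note: 0% = growth of cultures given vehicle only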; details: S. cerevisiae sgs1 mgt1 strain, at 50.0 µM, active compounds read high
Outline: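 Inhibition of yeast growth, normalised to vehicle-treated controls, is reported for a strain bearing genetic alterations in DNA damage repair.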

[4] = NCI Yeast Anticancer Drug Screen. Data for the cln2 rad14 strain (AID 165);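 note: 0% = growth equal to vehicle treated cultures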; details: S. cerevisiae cln2 rad14 strain, at 50.0 µM, active compounds read high
Outline: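 Test compounds were added to cln2 rad14 yeast cultures; inhibition of growth was then determined by comparison with vehicle treatment.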

[5] = NCI Yeast Anticancer Drug Screen. Data for the bub3 strain (AID 167); details: S. cerevisiae bub3 mutant strain, at 50.0 µM, active compounds read high
Outline: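 Screening used yeast with an engineered genetic alteration affecting cell cycle control. Compound-exposed cultures were compared with vehicle cultures, and reduced growth was taken as inhibition.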

[6] = NCI Yeast Anticancer Drug Screen. Data for the mlh1 rad18 strain (AID 175); details: S. cerevisiae mlh1 rad18 strain growth inhibition; at 50.0 µM; active compounds read high
Outline: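 Inhibition values reflect reduced growth of mutant yeast versus vehicle-treated controls following compound exposure; the mutations affect DNA damage repair.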

Measured: growth inhibition

COc1ccc(-c2oc3ccc(C)cc3c(=O)c2O)cc1
inactive: [1] 6.9% | [2] -8% | [3] -14.8% | [4] 14.8% | [5] -5.7% | [6] -26.8%

CC(CCl)CC#N (stereo unspecified)
inactive: [1] -5.6% | [2] -19.1% | [3] 7.9% | [4] 13.1% | [5] -10% | [6] -1.1%

C/C(=C\O[Si](C)(C)C)c1ccccc1
inactive: [1] 37.6% | [2] 23.9% | [3] 12.4% | [4] 7.6% | [5] -11.2% | [6] 41.1%

CN(C)CCCNc1ccc2ncn3c4ccc(O)cc4c(=O)c1c23
inactive: [1] -4.45% | [2] -3.9% | [3] -14.3% | [4] -15.3% | [5] 0.5% | [6] 7.9%

Cc1ccccc1NCC(C)O (stereo unspecified)
inactive: [1] -3.05% | [2] 6.15% | [3] -5.9% | [4] -84.5% | [5] -20.4% | [6] -32%

CC(=O)Nc1ccc(C(N)=S)cc1
inactive: [1] 11.8% | [2] 7.5% | [3] 3.25% | [4] 5.4% | [5] 10.5% | [6] 4.1%

COC(=O)CC(NC(=O)C(Cc1cncn1C(=O)OCc1ccccc1)NC(=O)OCc1ccccc1)C(=O)O (stereo unspecified)
inactive: [1] 10.2% | [2] 3.25% | [3] 0.45% | [4] 6.8% | [5] 0.05% | [6] -4.55%

CCCC[n+]1cccc(C(N)=O)c1
inactive: [1] -3.55% | [2] -19.9% | [3] 3.35% | [4] 0.4% | [5] 12.8% | [6] -2.15%

CCC(CC)C1OCC(O)CO1 (stereo unspecified) (tested in a mixture with another compound)
inactive: [1] 20.4% | [2] 2.7% | [3] 10% | [4] 6.85% | [5] 22.1% | [6] 17.4%

FC12CCC(c3ccccc3)(CC1)CC2
inactive: [1] 11.8% | [2] -8.55% | [3] -4% | [4] -30.1% | [5] -3.5% | [6] -7.4%

O=Cc1c(O)ccc2ccc3ccccc3c12
inactive: [1] 16.1% | [2] 7.25% | [3] 10.1% | [4] -32.7% | [5] -7.7% | [6] 16.4%

CC(=O)Nc1c(C)cccc1[N+](=O)[O-]
inactive: [1] 5.35% | [2] -14.2% | [3] 0% | [4] -17.6% | [5] 2.8% | [6] 3.65%

Cn1c(-c2ccccc2)nc(-c2ccccc2)[n+]1[O-]
inactive: [1] 8.75% | [2] -0.55% | [3] 1.85% | [4] 9.8% | [5] 0.6% | [6] 28.6%

COc1cc2c(cc1OC)C(c1ccccc1CCCCl)=NCC2
inactive: [1] 6.4% | [2] -4% | [3] -25.1% | [4] 10.8% | [5] -27.5% | [6] -44.7%

CCCCCCCCCCCCCCCCCC
inactive: [1] -9.7% | [2] -6.9% | [3] -16.2% | [4] 6.7% | [5] 0.25% | [6] -2.15%

CC(=O)Nn1cnc(C(=N)C#N)c1N
inactive: [1] -27.1% | [2] -6.15% | [3] -6.15% | [4] 11.8% | [5] -0.75% | [6] -2.95%

Nc1ccc(C(=O)Nc2nccs2)cc1
inactive: [1] 8.4% | [2] 12.6% | [3] 6.8% | [4] -19.8% | [5] 14.6% | [6] 4.75%

O=C(O)c1cc(-c2ccccc2)nc2c(Cl)cc(Cl)cc12
inactive: [1] -12.9% | [2] -28.8% | [3] -1.85% | [4] 9.8% | [5] -16.4% | [6] -3.6%

CCC(O)C(CC)[N+](=O)[O-] (stereo unspecified)
inactive: [1] -4.45% | [2] -17.4% | [3] -2.75% | [4] 4.05% | [5] -2.8% | [6] 5.5%

Nc1[nH]c(=O)nc2c1cnn2Cc1ccccc1
inactive: [1] -0.75% | [2] -10.1% | [3] -14.2% | [4] -12.2% | [5] -2.7% | [6] -3.8%

Cc1ccc(S(=O)OCC23CC4CC(CC(C4)C2)C3)cc1 (stereo unspecified)
inactive: [1] 17.5% | [2] 1.6% | [3] -1.05% | [4] 17.5% | [5] -5.55% | [6] -30.6%
